# Test results as given in PubChem BioAssay AID1053174 (Broad Institute, 2014).
# Among all 1,500 compounds or so, about 140 (9.3%) were called active. The rule behind the calls is not given here. Only a sample is shown.
# Experiment: AlphaScreen signal interference with preloaded methylated product, dose response, artefact control for NSD2 inhibitor project, biochemical, cherry-picked samples (AID 1053174);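 for activity change, negative = signal loss: 0% = median of neutral control wells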
# Settings: AlphaScreen artifact counterscreen, preloaded methylated H4 peptide; series mostly up to 10 µM; activity change, negative = signal loss: at the top concentration
SMILES,"activity change, negative = signal loss",AC35
Cn1ncc2c(Nc3cccc4ccccc34)ncnc21,-0.685% (inactive),
O=C(CSc1nnc(-c2ccccc2O)o1)NC1CCCCC1,-3.17% (inactive),
Cc1c(CC(=O)N2CCN(C(=O)C3COc4ccccc4O3)CC2)c(=O)oc2c(O)c(O)ccc12 (stereo unspecified),-19.2% (inactive),
CCN(CC)CCOc1ccc2c(c1)C(=NNC(=O)c1ccccn1)c1cc(OCCN(CC)CC)ccc1-2,-19.1% (inactive),
O=c1ccc2c(-c3ccccc3S(=O)(=O)O)c3ccc(O)c(O)c3oc-2c1O,,0.557 µM (active)
CS(=O)(=O)N(CC(=O)NCc1ccco1)c1ccc2c(c1)OCO2,-6.79% (inactive),
CCOC(=O)c1nnn(-c2nonc2OC)c1-c1ccccc1,-3.01% (inactive),
O=C1C(Cl)=C(Oc2ccccc2)C(=O)c2ccccc21,-1.11% (inactive),
Cc1cccc(OCCC(=O)Nc2ccccc2C(N)=O)c1,-6.47% (inactive),
O=c1[nH]c(CN2CCOCC2)nc2cc(Cl)ccc12,-0.282% (inactive),
CCOC(=O)c1c(C)[nH]c(C(=O)NCCN2CCOCC2)c1C,-4.69% (inactive),
CN(C(=O)CN1C(=O)S/C(=C\c2ccccc2F)C1=O)C1CCS(=O)(=O)C1 (stereo unspecified),-3.69% (inactive),
CC(C)(C)CC(=O)Nc1nnc(SCC(=O)NCc2cccs2)s1,-0.29% (inactive),
CCOc1ccccc1Nc1nnc(SCc2ccc(C(=O)OC)o2)s1,6.37% (inactive),
COC(=O)c1nc(NC(=O)c2ccccc2)n[nH]1,-0.64% (inactive),
Cc1[nH][nH]c(=O)c1C(c1ccc2c(c1)OCO2)c1c(C)[nH][nH]c1=O,-7.25% (inactive),
Cc1ccc(/C=N/NC(=O)c2cc3ccccc3cc2O)o1,0.575% (inactive),
C/C(=N/NC(=O)CCc1ccccc1)c1ccco1,1.24% (inactive),
CC(=O)N(C1=C(Cl)C(=O)c2ccccc2C1=O)c1ccc(C(=O)O)cc1,1.35% (inactive),
Oc1ccc(CNc2ccccc2O)cc1,-4.59% (inactive),
O=C1C=CC(=O)N1c1ccc(N2CCCCC2)cc1,0.066% (inactive),
COc1ccc(OC)c(-c2csc(-c3cccs3)n2)c1,-2% (inactive),

SMILES,"activity change, negative = signal loss",AC35
CCN1CCCC1CNc1ncnc2c1[nH]c1ccc(F)cc12 (stereo unspecified),-7.31% (inactive),
CCOC(=O)c1c(C)[nH]c2c1-c1ccccc1C(=O)C2=O,-0.086% (inactive),
CC(=O)c1cc(-c2ccccc2)n(CC(=O)NC2CCCCC2)c1C,-3.2% (inactive),
O=C(NCc1ccco1)c1nc(-c2ccccc2)n(-c2ccccc2)n1,-0.34% (inactive),
Cc1ccc(-c2ccc(/C=N/NC(=O)CN3CCOCC3)o2)cc1[N+](=O)[O-],-5.05% (inactive),
O=C1Nc2cc(C(=O)N3CCC(N4CCCCC4)CC3)ccc2S/C1=C\c1ccccc1,-9.24% (inactive),
Clc1ccc(C2=CSC3=Nc4cccc5cccc(c45)N23)cc1,-4.57% (inactive),
O=[N+]([O-])c1ccccc1Nc1ccc(O)cc1,-22.6% (inactive),
Cc1ccc(S(=O)(=O)/N=C2\C=C(NS(=O)(=O)c3ccc(C)cc3)C(=O)c3ccccc32)cc1,,9.17 µM (active)
O=C(NNC(=O)c1ccc(Cl)nc1)c1ccc(Br)cc1,1.02% (inactive),
C=CCc1cccc2cc(C(=O)Nc3ccc(NC(C)=O)cc3)c(=O)oc12,-3.44% (inactive),
C=CCNCCCCOc1ccccc1,-2.37% (inactive),
CCOc1ccc(C(CC(=O)O)NC(=O)C23CC4CC(CC(C4)C2)C3)cc1OC (stereo unspecified),4.36% (inactive),
CCOc1cc(/C=C/C(=O)OCC(=O)NCCN2C(=O)CSC2=O)ccc1OCC(C)C,-3.73% (inactive),
COC(=O)[C@H](Cc1ccccc1)NC(=O)Nc1ccc(S(N)(=O)=O)cc1,-3.74% (inactive),
COc1ccc(NC(=O)C2Cc3c(-c4ccc(Cl)cc4)ccnc3O2)cc1 (stereo unspecified),3.24% (inactive),
COC(=O)CCCCC1=CCC2C(=O)C=C(O)C2C1 (stereo unspecified),-3.31% (inactive),
Cc1[nH]n(-c2ccccc2)c(=O)c1N=Nc1ccccc1C(=O)N1CCCCC1,-13.8% (inactive),
CCC1=[N+]([O-])C(C)(/C(C)=N\O)N(O)C1(C)C (stereo unspecified),-1.82% (inactive),
NC1=CC(=O)C(=O)c2cccnc21,-4.08% (inactive),
Cc1ccc(S(=O)(=O)N(C)C)cc1NC(=O)/C=C/c1cccs1,-7.91% (inactive),
CCN(CC)CCCC(C)n1c2nc(=O)[nH]c(=O)c-2nc2cc(Cl)ccc21 (stereo unspecified),-0.97% (inactive),

SMILES,"activity change, negative = signal loss",AC35
CCN(CC)S(=O)(=O)c1ccc(N2CCN(C)CC2)c(NC(=O)Nc2ccccc2F)c1,-5.39% (inactive),
N#Cc1ccc(CSc2ncccn2)cc1,-5.04% (inactive),
O=C(/C=C/c1ccc(Cl)cc1Cl)NCc1ccco1,-1.78% (inactive),
O=C(Cn1cc(C(F)(F)F)ccc1=O)Nc1ccc2c(c1)OCCO2,-1.84% (inactive),
C=CCn1c(=NC(=O)c2ccc(S(=O)(=O)N3CCCC3)cc2)sc2cc(NC(C)=O)ccc21,-1.39% [at 5 µM] (inactive),
O=C(CN1C(=O)c2ccc([N+](=O)[O-])cc2C1=O)Nc1nnc(C2CC2)s1,3.62% (inactive),
Cc1sc2ncnc(SCC(=O)Nc3ccc(CN4CCCC4)cc3)c2c1C,-3.43% (inactive),
COCC(C)n1c(SCC(=O)NC2CCCCC2C)nc2ccccc2c1=O (stereo unspecified),-4.78% (inactive),
CCN(CC)CCCNC(=O)c1cc(-c2cccc(Cl)c2)on1,-3.33% (inactive),
COc1ccc(S(=O)(=O)N2CCCC(C(=O)NCCCn3ccnc3)C2)cc1OC (stereo unspecified),-0.456% (inactive),
Cc1cc(=O)[nH]c(N/N=C/c2c(C)nn(-c3ccccc3Cl)c2Cl)n1,-5.79% (inactive),
Cc1ccc(C(=O)Cn2cc([N+](=O)[O-])nc2C)cc1,3.46% (inactive),
CC1CCN(CCC(=O)Nc2ccccc2)CC1,-3.77% (inactive),
O=C(CNC(=O)c1ccccc1)Oc1ccc([N+](=O)[O-])cc1,-0.899% (inactive),
COc1cc(C(=O)Nn2c(O)c(C3=c4ccccc4=NC3=O)sc2=S)ccc1O,-2.75% (inactive),
C(=N/Nc1cc(N2CCOCC2)nc(N2CCOCC2)n1)/c1ccccc1,-3.4% (inactive),
CCNC(=O)C1(C)CCCN(C(=O)c2ccc3ccccc3n2)C1 (stereo unspecified),-5.17% (inactive),
COc1ccccc1N(C)S(=O)(=O)c1ccc(C(=O)NC2CCCCCC2)cc1,-2.33% (inactive),
COc1ccc(NC(=O)Cn2nnc(C(=O)NCCc3ccc(OC)c(OC)c3)c2N)cc1,-5.08% (inactive),
Cc1ccnc(N2CCC(C(=O)NC3CCCCCC3)CC2)n1,1.89% (inactive),
Cc1ccccc1-n1nc(C)c2c1N=C1C(Cl)=CC(Cl)=CN1C2c1ccc(C(=O)O)cc1 (stereo unspecified),-5.91% (inactive),
Cc1[nH][nH]c(=O)c1C(c1ccc(-c2ccc(Cl)cc2)o1)c1c(C)[nH][nH]c1=O,-6.16% (inactive),
